# In the library only some 21% were active in any assay of this set; here they are far more common.
# Pf growth 48h = inhibits P. falciparum growth in the first generation, 48 h; P. falciparum luciferase growth in erythrocytes, 48 h; Potency, µM (doses to about 28.7 µM), for inactives: at the highest dose activity change, negative = inhibition, actives largely listed as inhibitors; 5.9% of 310,000 active; AID 504832; also: potency is read from the fitted curve at half-maximal effect; % is scaled to controls: 0 for no effect and ±100 for the full control effect
#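 Luciferase-expressing P. falciparum in infected erythrocytes (2% hematocrit, 0.1% parasitemia final) in RPMI 1640/0.5% Albumax were exposed to compound for 48 hours at 37 C, 5% CO2; growth read as luminescence.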
# NS1 function inh = influenza NS1 inhibition; Potency, µM (series often up to 46.1 µM), for inactives: at the top dose activity, positive = more growth; 0.4% of 270,000 active; AID 2326; calls by dose curve; also: potency is read from the fitted curve at half-maximal effect; actives are rising curves; nearly all actives have a fitted effect of over 50% in size
#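 S. cerevisiae expressing influenza A NS1, grown in glucose, washed, then diluted 1:100 into pH 6.0 -URA galactose medium with 23 nl compound. Growth recovery read as OD600; NS1-free strain serves as control.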
# Shiga inhibitor = inhibitors of Shiga toxin in Vero cells; Vero cells, Shiga toxin protein synthesis inhibition reporter; inhibition, % at 38.7 µM; 9.2% of 290,000 active; in the data active = inhibition mostly above about 28%, no sharp cut-off; inactive = mostly below about 43%; also: 0% is about no effect
# Cycloheximide cs = affects cycloheximide protein synthesis inhibition readout, counter-screen. cell reporter, cycloheximide protein synthesis inhibition counterscreen. max response, %. 12% of 300,000 active. AID 2314; in the data active = max response mostly above about 13%, no sharp cut-off; inactive = mostly below about 14%; also: read at 38.3 µM for the half of the compounds with a filed dose; 0% is about no effect
# Sm TGR block = inhibitors of Schistosoma mansoni thioredoxin glutathione reductase. Q962Y6. purified TGR, DTNB reduction, TNB absorbance 405 nm. Potency, µM (top dose mostly 114 µM), inactives show top-dose activity change, negative = inhibition, most hits filed as inhibitors. 3% of 360,000 active. AID 485364; also: potency is read from the fitted curve at half-maximal effect; % is scaled to controls: 0 for no effect and ±100 for the full control effect; nearly all actives have a fitted effect of over 60% in size
#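 Kinetic colorimetric format: TGR-catalysed, NADPH-driven DTNB reduction monitored via TNB absorbance. Enzyme dispensed at 20 nM; compound exposure 15 min at room temperature before reaction start.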
# Pf growth 96h = inhibits malaria parasite growth, 96 h. P. falciparum luciferase reporter growth, 96 h. Potency, µM (highest dose often 28.7 µM), for the others: top-dose activity change, negative = inhibition, hits mostly inhibitors. 6.9% of 320,000 active. AID 504834; also: potency is read from the fitted curve at half-maximal effect; % is scaled to controls: 0 for no effect and ±100 for the full control effect
#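 Erythrocytes infected with luciferase-expressing P. falciparum were dispensed at 2% hematocrit and 0.05% parasitemia (final), then incubated with compounds 96 hours at 37 C in 5% CO2. Luminescence after detection reagent addition reported growth.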
# The depositor's hits bear a star; i = inactive; ? = inconclusive; . = no result shown; [ ] = dose if it differs, or a comment. Unless noted, calls follow the shape of the dose curve; as a rule, active = well fitted curve in the direction sought with a large enough effect; inconclusive = small, poorly fitted or top-dose-only effect, or another doubt; inactive = no such curve, though single readings can be large; an effect the other way counts as inactive or inconclusive.
SMILES,Pf growth 48h,NS1 function inh,Shiga inhibitor,Cycloheximide cs,Sm TGR block,Pf growth 96h
CC(C)C(=O)N=c1sc2cccc(F)c2n1C,11%,1%,17,10*,10%,23%
CCc1c(C)sc(NC(=O)c2cc(C3CC3)on2)c1C#N,.,-9%,-10,-3,2%,?
O=C(Nc1ccc(S(=O)(=O)NC2=NCCCCC2)cc1)c1ccc([N+](=O)[O-])s1,10µM*,.,.,.,-22%,13µM*
COc1ccc(CSc2nc(CSC)cc(N3CCOCC3)n2)cc1,12µM*,-47%,-7,5,19%,?
COc1cccc(Cn2ccn(-c3ccc(F)cc3)c(=O)c2=O)c1,.,.,.,.,-6%,.
COc1ccc(NC(=O)c2oc3ccccc3c2NC(=O)c2ccco2)c(OC)c1,?,-4%,16,11*,-24%,?
Cn1cccc1-c1nc2ccc([N+](=O)[O-])cc2[nH]1,93%,-4%,40*,33*,-11%,171%
CCOc1cc(CNc2cccc3ccccc23)cc(Br)c1OCC(=O)NC(C)(C)C,.,19%,-3,11,-9%,9.3µM*
COc1cccc(-c2nc(CS(=O)(=O)CC(=O)Nc3ccccc3C)c(C)o2)c1,-9%,3%,-4,-3,-31%,0%
COc1ccccc1NC(=S)N1C2CCC1CC(NC(=O)NC13CC4CC(CC(C4)C1)C3)C2 (stereo unspecified),?,16%,36,-4,-1%,4.7µM*
CC(=O)Nc1ccc(NC(=O)C(C)OC(=O)c2cccs2)cc1 (stereo unspecified),26%,.,.,.,11%,18%
CC(/C=N/NC(=O)c1ccc2nc(C)[nH]c2c1)=C\c1ccccc1,33%,-4%,16,14,-7%,?
O=S(=O)(c1ccc(Cl)cc1)c1nc(-c2ccccc2Br)oc1NCc1ccccc1,.,.,.,.,-2%,.
Cc1ccc(NC(=S)NC2CCCCC2)cc1S(=O)(=O)N(C)C,-21%,-3%,125*,32*,-33%,7%
CCN1CCN(c2nc(-c3ccncc3)nc3ccccc23)CC1,9.3µM*,-8%,-9,-4,-22%,7.4µM*
CCOc1ccc(S(=O)(=O)Nc2ccc(C(=O)N3CCCC3)cc2)cc1C(N)=O,29%,-7%,-12,-7,-2%,?
N#Cc1c(-n2ccnc2)cccc1-n1ccnc1,16%,-1%,-11,-3,1%,3%
COc1ccc(-c2cc(=NC(CC(C)C)C(=O)O)c3cc(C)ccc3o2)cc1 (stereo unspecified),198%,-14%,100*,30*,-1%,147%
Nc1nc(Nc2cccc(Cl)c2)nc(NCc2ccco2)c1[N+](=O)[O-],?,-1%,36,34*,-26%,?
Cn1c(N)c(C(=O)COC(=O)C2(c3cccc(F)c3)CCCC2)c(=O)n(C)c1=O,7.4µM*,-36%,-6,-1,-2%,13µM*
COc1ccccc1N1CCN(C2CCCN(C(=O)CCN3CCCCO3)C2)CC1 (stereo unspecified),5%,4%,-6,11,9%,?
COc1ccc(-c2c(C)oc3c(CN4CCCCC4C)c(O)ccc3c2=O)cc1OC (stereo unspecified),?,-6%,-2,-3,5%,12µM*
CCc1ccc(NC(=O)c2ccc3c(c2)C(=O)N(CCOC)C3Nc2ccc(CC)cc2)cc1 (stereo unspecified),?,10%,67*,23*,-2%,?
CCOc1sc2nc(C)n(CC(=O)Nc3cccc(C)c3)c(=O)c2c1C,.,.,.,.,-3%,.
O=C(N/N=C\c1cc(Br)ccc1O)c1ccc(S(=O)(=O)N2CCCCC2)cc1,5.2µM*,28%,-10,-1,0%,-11%
SMILES,Pf growth 48h,NS1 function inh,Shiga inhibitor,Cycloheximide cs,Sm TGR block,Pf growth 96h
Cc1ccc(N/N=C/c2c(O)n(-c3ccccc3)c(=O)[nH]c2=O)cc1,52%,.,42,22*,18µM*,39%
Cc1ccc(NC(=O)N2CC3CCCN3c3ccccc32)c(C)c1 (stereo unspecified),.,.,.,.,-16%,.
O=S(=O)(O)c1cc(O)ccc1O,26%,.,.,.,-20%,43%
O=C(N/N=C/c1cccc(OC2CSC2)c1)c1ccccc1O,?,-15%,85,26*,-2%,17%
O=C(O)c1ccc(NC2=C/C(=N/S(=O)(=O)c3ccccc3)c3ccccc3C2=O)cc1,?,.,-11,-6,20µM*,-22%
Clc1ccc(-n2nnnc2-c2cnc(-c3ccncc3)nc2-c2cccs2)cc1,4.7µM*,-5%,13,-5,-1%,?
CC(C)(C)OC(=O)N1CCC(C(=O)N[C@@H](Cc2ccccc2)C(=O)O)CC1,.,1%,-8,-5,1%,-14%
O=C(O)CC/C(=N\NC(=O)c1ccccc1)c1cccs1,26%,.,109*,49*,-11%,12%
O=C(NC1CCN(c2ncccn2)CC1)c1ccccc1F,12%,2%,-21,5,-6%,-8%
O=C(Nc1nnc(SCCN2CCOCC2)s1)C1CC(=O)N(c2ccc(F)cc2)C1 (stereo unspecified),?,0%,-10,-4,4%,?
CC(Sc1nccn1C)C(=O)Nc1ccccc1 (stereo unspecified),8%,-4%,-8,2,0%,81%
C=C1C(=O)O[C@H]2[C@H]1[C@@H](O)CC(=C)[C@@H]1CC(=O)[C@@H](C)[C@H]21,?,1%,36*,32*,22µM*,?
O=C(CCNC(=O)c1ccc(Cl)cc1)NCCC1=CCCCC1,64%,.,.,.,1%,57%
COc1ccc2ncc3c(-c4ccccc4)nn(-c4ccc(C)c(C)c4)c3c2c1,.,.,.,.,-13%,.
COCCN1CCN(c2cc(-c3ccccc3)nc3cc(-c4cccc(F)c4)nn23)CC1,12µM*,-26%,11,-3,-2%,?
Cc1ccc2c(=O)cc(C(=O)Nc3c(C)n(C)n(-c4ccccc4)c3=O)oc2c1C,.,.,.,.,7%,.
COc1ccccc1NC(=O)c1ccc(NC(=O)c2cc3c(s2)CCC3)cc1,?,-8%,-10,-8,4%,?
COc1ccc(Nc2nc3ccccc3c(=O)s2)c(OC)c1,?,?,18,-3,2%,?
CCc1cc2ccc(C)cc2nc1SCC(=O)N1CCN(C(=O)c2ccco2)CC1,?,-49%,4,2,40µM*,63%
COc1cccc(CN(C)C(=O)CCc2nnc(-c3ccsc3)o2)c1,10µM*,-7%,33,7,-11%,?
CN(C(=O)c1ccc(NC(=O)Cc2ccc(NC(=O)C3CCN(C(=O)CCc4ccccc4)CC3)cc2)cc1)C1CC1,?,.,.,.,-6%,?
CS(=O)(=O)N(CC(=O)NCCSCc1ccco1)c1ccc(Cl)cc1,-7%,0%,11,-2,?,23%
COc1ccc(Cl)cc1NC(=O)CN(C)C(=O)CSc1ccc2c(c1)OCCO2,?,.,.,.,-9%,36%
Cc1noc(C)c1COc1ccccc1C(=O)NCc1ccccc1Cl,?,.,.,.,-3%,5.2µM*
Cc1cccc(N2CCN(C(=O)c3ccc(CS(=O)(=O)c4ccccc4C)o3)CC2C)c1 (stereo unspecified),13µM*,-9%,15,-5,-30%,170%
Cc1nc(-c2ccc(Cl)cc2)sc1C1(C)CC(c2cccnc2)=NO1 (stereo unspecified),49%,-21%,80*,112*,7%,13%
Cc1sc(N/N=C/C=C/c2ccccc2)nc1-c1ccccc1,?,-2%,-7,-6,-2%,?

# Screening results (PubChem BioAssay)
